Laboratory results: PubChem BioAssay AID1159580 (chemical genetic matrix, 2015)
About 2,000 (36%) of roughly 5,500 compounds were called active. Inconclusive results (about 18%) are left out. No stated cut-off is given here; in the data, active means normalized growth mostly below about 0.91 (no sharp cut-off); inconclusive means no clear call, values can overlap the other calls; inactive means mostly above about 0.92. Some of the results follow.

Test: chemical genetic growth profiling, strain panel (AID 1159580);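 further: tested at 20 µM; growth read once vehicle control cultures reached saturation at 30 °C; 1 = growth at the plate median or of vehicle wells; lower values mean less growth of the strain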
Conditions: growth OD

Measured: normalized growth

N#C/C(=C\c1ccc(O)cc1)C(=O)O
inactive: S. cerevisiae deletion strains, locus YJR075W, strain HOC1, active compounds read low 0.979 | S. cerevisiae deletion strains, locus YKL009W, strain mrt4, active compounds read low 0.963 | S. cerevisiae deletion strains, locus YKL068W, active compounds read low 0.999 | S. cerevisiae deletion strains, locus YKL085W, strain MDH1 (second series), active compounds read low 0.973 | S. cerevisiae deletion strains, locus YKL085W, strain MDH1, active compounds read low 0.973 | S. cerevisiae deletion strains, locus YKL160W, strain elf1, active compounds read low 0.988 | S. cerevisiae deletion strains, locus YKL190W, strain CNB1, active compounds read low 0.992 | S. cerevisiae deletion strains, locus YKR001C, strain vps1, active compounds read low 1.01 | S. cerevisiae deletion strains, locus YKR026C, strain gcn3, active compounds read low 0.97 | S. cerevisiae deletion strains, locus YKR091W, strain srl3, active compounds read low 0.994 | S. cerevisiae deletion strains, locus YLL001W, strain dnm1, active compounds read low 0.994 | S. cerevisiae deletion strains, locus YLL026W, active compounds read low 1.01 | S. cerevisiae deletion strains, locus YLL041C, strain sdh2, active compounds read low 0.995 | S. cerevisiae deletion strains, locus YLR027C, strain aat2, active compounds read low 1.01 | S. cerevisiae deletion strains, locus YLR039C, strain RIC1, active compounds read low 0.981 | S. cerevisiae deletion strains, locus YLR058C, strain SHM2, active compounds read low 0.979 | S. cerevisiae deletion strains, locus YLR102C, strain apc9, active compounds read low 0.988 | S. cerevisiae deletion strains, locus YLR113W, strain HOG1, active compounds read low 1.01 | S. cerevisiae deletion strains, locus YLR221C, strain rsa3, active compounds read low 0.984 | S. cerevisiae deletion strains, locus YLR258W, strain gsy2, active compounds read low 1 | S. cerevisiae deletion strains, locus YLR262C, strain YPT6 (second series), active compounds read low 0.993 | S. cerevisiae deletion strains, locus YLR262C, strain YPT6, active compounds read low 0.97 | S. cerevisiae deletion strains, locus YLR268W, strain sec22, active compounds read low 0.985 | S. cerevisiae deletion strains, locus YLR320W, strain mms22, active compounds read low 1.03 | S. cerevisiae deletion strains, locus YLR330W, strain CHS5, active compounds read low 0.992 | S. cerevisiae deletion strains, locus YLR342W, strain FKS1 (second series), active compounds read low 1.07 | S. cerevisiae deletion strains, locus YLR342W, strain FKS1, active compounds read low 1.01 | S. cerevisiae deletion strains, locus YLR357W, strain rsc2, active compounds read low 0.989 | S. cerevisiae deletion strains, locus YLR370C, strain arc18, active compounds read low 0.995 | S. cerevisiae deletion strains, locus YLR371W, strain rom2, active compounds read low 1.01 | S. cerevisiae deletion strains, locus YLR384C, strain iki3, active compounds read low 1 | S. cerevisiae deletion strains, locus YLR418C, strain cdc73, active compounds read low 0.953 | S. cerevisiae deletion strains, locus YML016C, strain PPZ1, active compounds read low 0.992 | S. cerevisiae deletion strains, locus YML032C, strain rad52, active compounds read low 1.03 | S. cerevisiae deletion strains, locus YML120C, strain ndi1, active compounds read low 0.994 | S. cerevisiae deletion strains, locus YML124C, strain tub3, active compounds read low 0.999 | S. cerevisiae deletion strains, locus YMR058W, strain fet3, active compounds read low 0.988 | S. cerevisiae deletion strains, locus YMR078C, strain ctf18, active compounds read low 0.998 | S. cerevisiae deletion strains, locus YMR125W, strain sto1, active compounds read low 0.96 | S. cerevisiae deletion strains, locus YMR129W, active compounds read low 0.982 | S. cerevisiae deletion strains, locus YMR205C, strain PFK2, active compounds read low 1.04 | S. cerevisiae deletion strains, locus YMR223W, strain ubp8, active compounds read low 1.04 | S. cerevisiae deletion strains, locus YMR231W, strain pep5, active compounds read low 1.01 | S. cerevisiae deletion strains, locus YMR263W, strain SAP30, active compounds read low 0.962 | S. cerevisiae deletion strains, locus YMR307W, strain GAS1, active compounds read low 1.12 | S. cerevisiae deletion strains, locus YNL067W, strain RPL9B, active compounds read low 0.974 | S. cerevisiae deletion strains, locus YNL071W, strain lat1, active compounds read low 0.998 | S. cerevisiae deletion strains, locus YNL128W, strain TEP1, active compounds read low 0.927 | S. cerevisiae deletion strains, locus YNL153C, strain GIM3, active compounds read low 0.953 | S. cerevisiae deletion strains, locus YNL183C, strain NPR1, active compounds read low 0.993 | S. cerevisiae deletion strains, locus YNL209W, strain ssb2, active compounds read low 0.997 | S. cerevisiae deletion strains, locus YNL233W, strain BNI4, active compounds read low 0.997 | S. cerevisiae deletion strains, locus YNL248C, strain rpa49, active compounds read low 0.963 | S. cerevisiae deletion strains, locus YNL250W, strain rad50, active compounds read low 0.968 | S. cerevisiae deletion strains, locus YNL271C, strain bni1, active compounds read low 1.01 | S. cerevisiae deletion strains, locus YNL298W, strain CLA4, active compounds read low 1 | S. cerevisiae deletion strains, locus YNL307C, strain MCK1, active compounds read low 1.03 | S. cerevisiae deletion strains, locus YNL322C, strain KRE1 (second series), active compounds read low 0.996 | S. cerevisiae deletion strains, locus YNL322C, strain KRE1, active compounds read low 0.977 | S. cerevisiae deletion strains, locus YNR049C, strain mso1, active compounds read low 0.996 | S. cerevisiae deletion strains, locus YNR052C, strain pop2, active compounds read low 1 | S. cerevisiae deletion strains, locus YOL006C, strain TOP1, active compounds read low 0.912 | S. cerevisiae deletion strains, locus YOL012C, strain htz1 1.16 | S. cerevisiae deletion strains, locus YOL147C, strain pex11, active compounds read low 0.998 | S. cerevisiae deletion strains, locus YOR001W, strain rrp6, active compounds read low 0.982 | S. cerevisiae deletion strains, locus YOR061W, strain CKA2, active compounds read low 0.954 | S. cerevisiae deletion strains, locus YOR069W, strain VPS5, active compounds read low 0.992 | S. cerevisiae deletion strains, locus YOR070C, strain gyp1, active compounds read low 1 | S. cerevisiae deletion strains, locus YOR080W, strain dia2, active compounds read low 0.996 | S. cerevisiae deletion strains, locus YOR083W, strain WHI5, active compounds read low 0.978 | S. cerevisiae deletion strains, locus YOR106W, strain vam3, active compounds read low 0.997 | S. cerevisiae deletion strains, locus YOR136W, strain idh2, active compounds read low 1 | S. cerevisiae deletion strains, locus YOR144C, strain elg1, active compounds read low 0.993 | S. cerevisiae deletion strains, locus YOR184W, strain ser1, active compounds read low 1.08 | S. cerevisiae deletion strains, locus YOR231W, strain MKK1, active compounds read low 1.04 | S. cerevisiae deletion strains, locus YOR265W, strain rbl2, active compounds read low 1 | S. cerevisiae deletion strains, locus YOR270C, strain vph1, active compounds read low 0.989 | S. cerevisiae deletion strains, locus YOR290C, strain snf2, active compounds read low 0.958 | S. cerevisiae deletion strains, locus YOR316C, strain cot1, active compounds read low 0.985 | S. cerevisiae deletion strains, locus YPL051W, strain arl3, active compounds read low 0.988 | S. cerevisiae deletion strains, locus YPL055C, strain LGE1, active compounds read low 0.908 | S. cerevisiae deletion strains, locus YPL078C, strain atp4, active compounds read low 0.971 | S. cerevisiae deletion strains, locus YPL106C, strain sse1, active compounds read low 1 | S. cerevisiae deletion strains, locus YPL240C, strain hsp82, active compounds read low 0.986 | S. cerevisiae deletion strains, locus YPL241C, strain CIN2, active compounds read low 0.985 | S. cerevisiae deletion strains, locus YPL256C, strain CLN2, active compounds read low 1.09 | S. cerevisiae deletion strains, locus YPR119W, strain clb2, active compounds read low 1 | S. cerevisiae deletion strains, locus YPR141C, strain kar3, active compounds read low 0.977 | S. cerevisiae deletion strains, locus YPR163C, strain tif3, active compounds read low 1.01 | S. cerevisiae deletion strains, locus YPR167C, strain met16, active compounds read low 0.984 | S. cerevisiae deletion strains, strain wtn01, active compounds read low 0.977 | S. cerevisiae strains, strain wild type, active compounds read low 0.983
